According to PubChem BioAssay AID1159580 (chemical genetic matrix, 2015):
Where “and” joins values, the source holds several entries; their conditions need not be identical. Identical values can stand only once. In all, about 5,500 compounds went through this assay and about 2,000 (36%) were called active. About 18% were inconclusive and are not listed. No stated cut-off is given here; in the data, active means normalized growth mostly below about 0.91 (no sharp cut-off); inconclusive means no clear call, values can overlap the other calls; inactive means mostly above about 0.92. This is one part of the list.

Experiment: chemical genetic growth profiling, strain panel (AID 1159580);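 further: tested at 20 µM; growth read once vehicle control cultures reached saturation at 30 °C; 1 = growth at the plate median or of vehicle wells; lower values mean less growth of the strain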
Details: S. cerevisiae deletion strains, growth OD

Measured: normalized growth

COc1cc(Cc2cnc(N)nc2N)cc(OC)c1OC
inactive: locus YAL013W, strain DEP1, hits give low values 1 and 1.03 | locus YAL021C, strain ccr4, hits give low values 1.02 | locus YAL026C, strain drs2, hits give low values 1.01 | locus YAL030W, strain snc1, hits give low values 1.01 | locus YAL040C, strain CLN3, hits give low values 0.987 | locus YBL061C, strain skt5, hits give low values 1.01 | locus YBR009C, strain hhf1, hits give low values 1.01 | locus YBR021W, strain FUR4, hits give low values 0.977 | locus YBR023C, strain chs3, hits give low values 1.01 | locus YBR171W, strain sec66, hits give low values 1.02 | locus YBR229C, strain ROT2, hits give low values 0.998 | locus YBR231C, strain swc5, hits give low values 1.01 | locus YBR279W, strain paf1, hits give low values 1.02 | locus YCL011C, strain gbp2, hits give low values 1.02 | locus YCL016C, strain dcc1, hits give low values 1.02 | locus YCL029C, strain bik1, hits give low values 0.982 | locus YCL061C, strain MRC1 (second series), hits give low values 0.992 | locus YCL069W, strain vba3, hits give low values 1.02 | locus YCR088W, strain abp1, hits give low values 1.02 | locus YDL005C, strain med2, hits give low values 1.02 | locus YDL035C, strain GPR1, hits give low values 1.03 | locus YDL040C, strain nat1, hits give low values 1.01 | locus YDL074C, strain BRE1, hits give low values 0.993 | locus YDL101C, strain DUN1, hits give low values 0.99 | locus YDL134C, strain PPH21, hits give low values 0.986 | locus YDL185W, strain tfp1, hits give low values 0.987 | locus YDL192W, strain arf1, hits give low values 0.99 | locus YDR001C, strain nth1, hits give low values 1.01 | locus YDR069C, strain doa4, hits give low values 1.03 | locus YDR101C, strain arx1, hits give low values 0.986 | locus YDR137W, strain rgp1, hits give low values 1.02 | locus YDR150W, strain NUM1, hits give low values 1 | locus YDR159W, strain sac3, hits give low values 0.977 | locus YDR162C, strain NBP2, hits give low values 1 | locus YDR195W, strain ref2 1 | locus YDR297W, strain sur2, hits give low values 1.01 | locus YDR318W, strain mcm21, hits give low values 0.99 | locus YDR334W, strain swr1, hits give low values 1.02 | locus YDR335W, strain msn5, hits give low values 1.02 | locus YDR363W, strain ESC2, hits give low values 0.991 | locus YDR388W, hits give low values 0.987 | locus YDR392W, strain spt3, hits give low values 0.984 | locus YDR502C, strain sam2, hits give low values 0.998 | locus YEL003W, strain gim4, hits give low values 1.02 | locus YEL037C, strain rad23, hits give low values 1.01 | locus YEL061C, strain CIN8 (second series), hits give low values 1.01 | locus YEL061C, strain CIN8, hits give low values 0.997 | locus YER002W, strain NOP16, hits give low values 0.968 | locus YER015W, strain faa2, hits give low values 1.02 | locus YER016W, strain bim1, hits give low values 1.01 | locus YER110C, hits give low values 0.988 | locus YER111C, strain swi4, hits give low values 1.03 | locus YER155C, strain BEM2 (second series), hits give low values 0.991 | locus YER155C, strain BEM2, hits give low values 0.989 | locus YER167W, strain BCK2, hits give low values 1.01 | locus YFR010W, strain ubp6, hits give low values 1.01 | locus YGL078C, strain dbp3, hits give low values 0.992 | locus YGL086W, strain mad1, hits give low values 1.01 | locus YGL167C, strain pmr1, hits give low values 1.02 | locus YGL173C, strain kem1, hits give low values 1.02 | locus YGL227W, strain vid30, hits give low values 1.01 | locus YGL240W, strain doc1, hits give low values 1.01 | locus YGL248W, strain PDE1, hits give low values 1 | locus YGL253W, strain hxk2, hits give low values 1.01 | locus YGR078C, strain PAC10, hits give low values 1.01 | locus YGR135W, strain pre9, hits give low values 0.985 | locus YGR229C, strain SMI1, hits give low values 1.04 | locus YGR252W, strain gcn5, hits give low values 1.07 | locus YHR013C, strain ard1, hits give low values 1.01 | locus YHR027C, strain rpn1, hits give low values 1.01 | locus YHR030C, strain SLT2, hits give low values 0.999 and 0.966 | locus YHR079C, strain IRE1 (second series), hits give low values 0.988 | locus YHR079C, strain IRE1, hits give low values 0.979 | locus YHR094C, strain hxt1, hits give low values 0.993 | locus YHR129C, strain ARP1, hits give low values 0.991 | locus YHR142W, strain chs7, hits give low values 1.03 | locus YHR200W, strain rpn10, hits give low values 0.989 | locus YIL066C, strain RNR3, hits give low values 1 | locus YIL073C, strain SPO22, hits give low values 0.995 | locus YIL125W, strain kgd1, hits give low values 1 | locus YIR030C, strain dcg1, hits give low values 0.991 | locus YJL092W, strain hpr5, hits give low values 1 | locus YJL095W, strain BCK1 (second series), hits give low values 1.01 | locus YJL095W, strain BCK1, hits give low values 0.988 and 0.98 | locus YJL115W, strain asf1, hits give low values 1.02 | locus YJL129C, strain trk1, hits give low values 1.01 | locus YJL134W, strain LCB3, hits give low values 0.999 | locus YJL154C, strain vps35, hits give low values 1.03 | locus YJL164C, strain tpk1, hits give low values 1.01 | locus YJL166W, strain qcr8, hits give low values 0.993 | locus YJL168C, strain set2, hits give low values 0.993 | locus YJL187C, strain SWE1 (second series), hits give low values 0.993 | locus YJL187C, strain SWE1, hits give low values 1.02 | locus YJR043C, strain POL32, hits give low values 1 | locus YJR066W, strain TOR1, hits give low values 0.929
